Several values for one entry are separate records, joined by “and”; a condition that tells them apart may be missing. Equal values may be shown once. Results filed as inconclusive are left out. Activity calls are given as the source filed them. Rule for the calls, unless noted: active = hit-call score of the fitted dose curve at least 0.9, where 1 is the maximum; inactive = score below 0.9.
How the values were obtained:
[1] = read-out: Phosphatase and tensin (PTEN), PTEN (gene 5728); assay: LTEA_HepaRG_PTEN: Life Technologies and Expression Analysis (LTEA) Assay for Phosphatase and tensin (PTEN) using HepaRG (AID 2283523); details: mRNA level, 48 h; actives raise or lower the signal
Outline: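 Read-out is PTEN transcript level by multiplexed TaqMan qRT-PCR after 48 h chemical treatment of human HepaRG cultures in serum-free induction medium. Concentrations spanned 100 uM downward in half-log steps, 0.5% DMSO throughout; activity fitted in both directions against vehicle.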

[2] = read-out: solute carrier (SLC22A1), SLC22A1 (gene 6580); assay: LTEA_HepaRG_SLC22A1: Life Technologies and Expression Analysis (LTEA) Assay for solute carrier (SLC22A1) using HepaRG (AID 2283524); details: mRNA level, 48 h; actives raise or lower the signal
Outline: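 HepaRG (human liver line), 48 h dosing in serum-free induction medium; 8 conc., half-log down from 100 uM, 0.5% DMSO vehicle, duplicates. Endpoint: SLC22A1 mRNA, qRT-PCR, housekeeping-normalized; gain/loss fit vs DMSO.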

[3] = read-out: Pyruvate Dehydrogenase Kinase 4 (PDK4), PDK4 (gene 5166); assay: LTEA_HepaRG_PDK4: Life Technologies and Expression Analysis (LTEA) Assay for Pyruvate Dehydrogenase Kinase 4 (PDK4) using HepaRG (AID 2283525); details: mRNA level, 48 h; actives raise or lower the signal
Outline: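 In this multiplexed human HepaRG expression assay, cells are treated 48 h with test chemicals across an eight-point range starting at 100 uM. PDK4 mRNA changes, normalized to ACTB/GAPDH/POLR2A, are fitted in both directions relative to vehicle.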

[4] = read-out: NAD(P)H dehydrogenase [quinone] 1 (NQO1), NQO1 (gene 1728); assay: LTEA_HepaRG_NQO1: Life Technologies and Expression Analysis (LTEA) Assay for NAD(P)H dehydrogenase [quinone] 1 (NQO1) using HepaRG (AID 2283526); details: mRNA level, 48 h; actives raise or lower the signal
Outline: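 HepaRG, 48 h post-plating → serum-free induction medium → test chemical 48 h (duplicate, 100 uM top, half-log x8, 0.5% DMSO) → RNA isolation → qRT-PCR, ACTB/GAPDH/POLR2A normalization; bidirectional curve fit vs DMSO baseline.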

[5] = read-out: Nuclear factor erythroid 2-related factor 2 (Homo sapiens) (UniProt Q16236); assay: LTEA_HepaRG_NFE2L2: Life Technologies and Expression Analysis (LTEA) Assay for Nuclear factor erythroid 2-related factor 2 (NFE2L2) Transcription Factor using HepaRG (AID 2283527); details: mRNA level, 48 h; actives raise or lower the signal;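 note: TaqMan qRT-PCR transcript level normalised to ACTB GAPDH and POLR2A housekeeping genes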
Outline: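 Transcript level of NFE2L2 is the read-out, measured by microfluidic TaqMan qRT-PCR and normalized to three housekeeping genes. Human HepaRG cultures received test chemical for 48 h at up to 100 uM in half-log steps. Gain or loss of signal is fitted relative to 0.5% DMSO.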

[6] = read-out: Signal transducer and activator of transcription 3 (Homo sapiens) (UniProt P40763); assay: LTEA_HepaRG_STAT3: Life Technologies and Expression Analysis (LTEA) Assay for Signal transducer and activator of transcription (STAT3) using HepaRG (AID 2283529); details: mRNA level, 48 h; actives raise or lower the signal
Outline: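 Read-out is STAT3 mRNA level by qRT-PCR, normalized to three housekeeping genes, in human HepaRG liver cells treated for 48 h. Concentrations ran from 100 uM downward in half-log steps; curves were fitted for gain or loss relative to 0.5% DMSO.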

[7] = read-out: solute carrier (SLCO1B1), SLCO1B1 (gene 10599); assay: LTEA_HepaRG_SLCO1B1: Life Technologies and Expression Analysis (LTEA) Assay for solute carrier (SLCO1B1) using HepaRG (AID 2283530); details: mRNA level, 48 h; actives raise or lower the signal
Outline: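 Differentiated human HepaRG cells, plated 48 h, switched to serum-free induction medium and exposed in duplicate for 48 h to 8 half-log concentrations (top 100 uM) in 0.5% DMSO. SLCO1B1 mRNA by TaqMan qRT-PCR, normalized to ACTB/GAPDH/POLR2A.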

[8] = read-out: sulfotransferase 2A1 (SULT2A1), SULT2A1 (gene 6822); assay: LTEA_HepaRG_SULT2A1: Life Technologies and Expression Analysis (LTEA) Assay for sulfotransferase 2A1 (SULT2A1) using HepaRG (AID 2283531); details: mRNA level, 48 h; actives raise or lower the signal
Outline: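 Differentiated human HepaRG cells in serum-free induction medium were exposed for 48 h to eight half-log concentrations (top 100 uM, 0.5% DMSO). SULT2A1 mRNA was measured by qRT-PCR, normalized to ACTB, GAPDH and POLR2A, and fitted bidirectionally against DMSO.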

[9] = read-out: Transforming Growth Factor (TGFA), TGFA (gene 7039); assay: LTEA_HepaRG_TGFA: Life Technologies and Expression Analysis (LTEA) Assay for Transforming Growth Factor (TGFA) using HepaRG (AID 2283532); details: mRNA level, 48 h; actives raise or lower the signal
Outline: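 HepaRG (human liver line), 48 h exposure, 8 conc. half-log down from 100 uM, 0.5% DMSO vehicle, duplicates; serum-free induction medium. TGFA mRNA by TaqMan qRT-PCR, ACTB/GAPDH/POLR2A normalization; gain/loss fit vs DMSO.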

[10] = read-out: Transforming Growth Factor (TGFB1), TGFB1 (gene 7040); assay: LTEA_HepaRG_TGFB1: Life Technologies and Expression Analysis (LTEA) Assay for Transforming Growth Factor (TGFB1) Transporter using HepaRG (AID 2283533); details: mRNA level, 48 h; actives raise or lower the signal
Outline: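 Differentiated human HepaRG cells in serum-free induction medium were exposed in duplicate for 48 h to eight concentrations (top 100 uM, half-log steps, 0.5% DMSO). TGFB1 mRNA was quantified by qRT-PCR, normalized to ACTB, GAPDH, POLR2A, and fitted bidirectionally against DMSO.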

[11] = read-out: TIMP1, TIMP1 (gene 7076); assay: LTEA_HepaRG_TIMP1: Life Technologies and Expression Analysis (LTEA) Assay for TIMP1 using HepaRG (AID 2283534); details: mRNA level, 48 h; actives raise or lower the signal;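 note: TaqMan qRT-PCR signal normalized to ACTB GAPDH and POLR2A housekeeping genes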
Outline: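 Differentiated human HepaRG cells in serum-free induction medium were exposed 48 h to chemicals (8 half-log concentrations, top 100 uM, 0.5% DMSO). TIMP1 mRNA was quantified by TaqMan qRT-PCR, normalized to ACTB/GAPDH/POLR2A; bidirectional fit versus DMSO.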

[12] = read-out: Tumor necrosis factor receptor 1 (TNFRSF1A), TNFRSF1A (gene 7132); assay: LTEA_HepaRG_TNFRSF1A: Life Technologies and Expression Analysis (LTEA) Assay for Tumor necrosis factor receptor 1 (TNFRSF1A) using HepaRG (AID 2283535); details: mRNA level, 48 h; actives raise or lower the signal
Outline: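 Differentiated human HepaRG cells were exposed in duplicate for 48 h in serum-free induction medium to eight concentrations (top 100 uM, half-log steps, 0.5% DMSO). TNFRSF1A mRNA was quantified by qRT-PCR, normalized to ACTB, GAPDH and POLR2A, then fitted bidirectionally against DMSO.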

[13] = read-out: Thyroid Hormone Responsive (THRSP), THRSP (gene 7069); assay: LTEA_HepaRG_THRSP: Life Technologies and Expression Analysis (LTEA) Assay for Thyroid Hormone Responsive (THRSP) using HepaRG (AID 2283536); details: mRNA level, 48 h; actives raise or lower the signal
Outline: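 mRNA induction or loss relative to 0.5% DMSO vehicle was fitted bidirectionally across an eight-point curve whose highest exposure was 100 uM. Human HepaRG liver cells received chemicals in duplicate over 48 h before RNA extraction.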

[14] = read-out: UDP glucuronosyltransferase (UGT1A1), UGT1A1 (gene 54658); assay: LTEA_HepaRG_UGT1A1: Life Technologies and Expression Analysis (LTEA) Assay for UDP glucuronosyltransferase (UGT1A1) using HepaRG (AID 2283538); details: mRNA level, 48 h; actives raise or lower the signal
Outline: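 Readout is UGT1A1 transcript level by qRT-PCR, normalized to three housekeeping genes, after 48 h chemical treatment of HepaRG cells. Concentrations ran from 100 uM down in half-log steps with 0.5% DMSO, and gain or loss relative to DMSO was fitted.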

[15] = read-out: UDP glucuronosyltransferase (UGT1A6), UGT1A6 (gene 54578); assay: LTEA_HepaRG_UGT1A6: Life Technologies and Expression Analysis (LTEA) Assay for UDP glucuronosyltransferase (UGT1A6) using HepaRG (AID 2283539); details: mRNA level, 48 h; actives raise or lower the signal
Outline: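 Human HepaRG cells were dosed for 48 h in serum-free induction medium with 0.5% DMSO vehicle, eight-point half-log series from 100 uM, in duplicate. UGT1A6 mRNA was measured by qRT-PCR, normalized to ACTB, GAPDH, POLR2A, and fitted bidirectionally against DMSO.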

[16] = read-out: X-box binding protein 1 (XBP1), XBP1 (gene 7494); assay: LTEA_HepaRG_XBP1: Life Technologies and Expression Analysis (LTEA) Assay for X-box binding protein 1 (XBP1) using HepaRG (AID 2283540); details: mRNA level, 48 h; actives raise or lower the signal
Outline: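 Differentiated human HepaRG cells in serum-free induction medium were exposed in duplicate for 48 h to eight half-log concentrations up to 100 uM in 0.5% DMSO. XBP1 mRNA was quantified by qRT-PCR, normalised to ACTB, GAPDH and POLR2A, with bidirectional fitting against DMSO.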

[17] = LTEA_HepaRG_LDH_cytotoxicity: Cytotoxicity Assessment in the Life Technologies and Expression Analysis (LTEA) Assay (AID 2283563; active = hit-call score of the fitted dose curve at least 0.9, where 1 is the maximum)
Outline: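 Differentiated human HepaRG cells, plated 48 h beforehand, were switched to serum-free induction medium and exposed for 48 h to eight half-log concentrations (top 100 uM) in 0.5% DMSO. LDH was measured in spent medium; activity was fitted relative to DMSO vehicle.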

[18] = molecular target: Cellular tumor antigen p53 (Homo sapiens) (UniProt P04637); assay: TOX21_p53_BLA_p2_ratio: Tox21 HCT-116 p53 Agonism Beta-lactamase Assay, Ratio, Phase 2 (AID 2283592; active = hit-call score of the fitted dose curve at least 0.9, where 1 is the maximum)
Sequence of Cellular tumor antigen p53 (Homo sapiens) (P04637 whole entry, looked up): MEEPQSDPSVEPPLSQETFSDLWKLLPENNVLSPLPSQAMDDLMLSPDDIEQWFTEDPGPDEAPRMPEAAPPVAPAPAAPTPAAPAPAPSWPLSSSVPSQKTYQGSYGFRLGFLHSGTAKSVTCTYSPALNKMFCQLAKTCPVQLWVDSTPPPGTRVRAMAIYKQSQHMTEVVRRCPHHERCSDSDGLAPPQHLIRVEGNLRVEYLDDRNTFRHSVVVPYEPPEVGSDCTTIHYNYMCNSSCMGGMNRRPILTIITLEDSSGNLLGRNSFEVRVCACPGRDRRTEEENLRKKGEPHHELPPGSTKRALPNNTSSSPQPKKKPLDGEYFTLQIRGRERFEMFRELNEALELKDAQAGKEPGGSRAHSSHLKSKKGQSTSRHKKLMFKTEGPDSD
Outline: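 HCT116 cells carrying a p53-responsive beta-lactamase reporter were plated, incubated 5 h at 37C, then dosed with compounds in DMSO (217-fold dilution) for 16 h. CCF4-AM substrate was added for 2 h at room temperature; the 460/530 nm emission ratio gave gain-of-signal activity relative to DMSO.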

[19] = read-out: succinate dehydrogenase complex iron sulfur subunit B (SDHB), SDHB (gene 6390); assay: LTEA_HepaRG_SDHB: Life Technologies and Expression Analysis (LTEA) Assay for succinate dehydrogenase complex iron sulfur subunit B (SDHB) using HepaRG (AID 2283528); details: mRNA level, 48 h; actives raise or lower the signal
Outline: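 HepaRG, 48 h exposure, 8-pt half-log series from 100 uM in 0.5% DMSO, duplicates. Readout: SDHB mRNA by Fluidigm qRT-PCR vs housekeeping genes; bidirectional fit relative to DMSO.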

Measured: AC50

Sequence of Signal transducer and activator of transcription 3 (Homo sapiens) (P40763 whole entry, looked up): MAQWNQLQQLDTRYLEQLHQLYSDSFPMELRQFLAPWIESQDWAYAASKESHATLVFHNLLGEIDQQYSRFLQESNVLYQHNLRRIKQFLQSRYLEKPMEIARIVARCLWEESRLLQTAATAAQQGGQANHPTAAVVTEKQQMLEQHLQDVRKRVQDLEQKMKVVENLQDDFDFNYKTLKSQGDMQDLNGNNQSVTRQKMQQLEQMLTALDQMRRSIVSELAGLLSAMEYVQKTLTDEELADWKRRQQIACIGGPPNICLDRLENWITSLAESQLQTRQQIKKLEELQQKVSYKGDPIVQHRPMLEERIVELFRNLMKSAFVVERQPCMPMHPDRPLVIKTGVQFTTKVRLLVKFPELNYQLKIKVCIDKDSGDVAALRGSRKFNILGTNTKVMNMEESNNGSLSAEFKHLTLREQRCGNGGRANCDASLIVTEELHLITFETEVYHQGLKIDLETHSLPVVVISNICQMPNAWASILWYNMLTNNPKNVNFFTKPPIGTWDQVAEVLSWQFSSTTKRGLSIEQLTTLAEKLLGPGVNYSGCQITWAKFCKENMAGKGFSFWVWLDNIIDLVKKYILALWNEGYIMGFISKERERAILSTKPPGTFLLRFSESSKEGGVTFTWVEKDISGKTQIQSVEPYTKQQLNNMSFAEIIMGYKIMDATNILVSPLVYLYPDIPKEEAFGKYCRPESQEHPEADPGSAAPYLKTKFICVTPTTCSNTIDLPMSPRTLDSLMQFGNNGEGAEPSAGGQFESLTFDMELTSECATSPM
Sequence of Nuclear factor erythroid 2-related factor 2 (Homo sapiens) (Q16236 whole entry, looked up): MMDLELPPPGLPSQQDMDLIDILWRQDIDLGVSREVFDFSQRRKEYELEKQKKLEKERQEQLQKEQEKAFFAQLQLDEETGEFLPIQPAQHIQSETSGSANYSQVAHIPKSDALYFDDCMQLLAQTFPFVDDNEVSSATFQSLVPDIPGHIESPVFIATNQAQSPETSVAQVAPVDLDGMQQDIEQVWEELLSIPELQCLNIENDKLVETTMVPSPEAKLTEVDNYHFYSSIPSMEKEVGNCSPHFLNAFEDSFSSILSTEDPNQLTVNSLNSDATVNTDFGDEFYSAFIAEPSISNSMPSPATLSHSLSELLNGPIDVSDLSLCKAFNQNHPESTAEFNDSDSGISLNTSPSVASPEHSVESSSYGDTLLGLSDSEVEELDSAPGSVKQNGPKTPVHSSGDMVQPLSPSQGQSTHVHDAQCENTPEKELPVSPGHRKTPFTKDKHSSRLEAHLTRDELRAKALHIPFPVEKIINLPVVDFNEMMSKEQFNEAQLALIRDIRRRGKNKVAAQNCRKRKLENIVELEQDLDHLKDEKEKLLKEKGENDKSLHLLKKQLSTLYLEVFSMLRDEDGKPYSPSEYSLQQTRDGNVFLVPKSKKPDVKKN

CN1CSC(=S)N(C)C1
not listed: [19]
inactive: all other assays above

O=C1c2ccccc2C(=O)N1SC(Cl)(Cl)Cl
active: [18] 7.1 µM and 14.8 µM
not listed: [1] | [4]
inactive: all other assays above
